Experimental findings from publication PMC11006913 are described below.

Common to all, as to experiment: PBM; 200 nM protein, PBS
Conditions in all cases: dsDNA, one strand shown

Assay [1] has as its target HOXB9 (Homo sapiens, UniProt P17482 171-250, T197M).
In assay [2] the target is HOXC9 (Homo sapiens, UniProt P31274 178-260, K195R).
The target in assay [3] is T1, VENTX (Homo sapiens, UniProt O95231 78-163).
T1 sequence: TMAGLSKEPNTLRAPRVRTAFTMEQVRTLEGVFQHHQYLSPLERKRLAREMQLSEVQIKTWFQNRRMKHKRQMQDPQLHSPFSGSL

Assay [4] addresses HOXA7 (Homo sapiens, UniProt P31268 116-202).
Assay [5] has as its target HOXC10 (Homo sapiens, UniProt Q9NYD6 254-340).
The target of assay [6] is T2, PAX4 (Homo sapiens, UniProt O43316 9-242).
T2 sequence: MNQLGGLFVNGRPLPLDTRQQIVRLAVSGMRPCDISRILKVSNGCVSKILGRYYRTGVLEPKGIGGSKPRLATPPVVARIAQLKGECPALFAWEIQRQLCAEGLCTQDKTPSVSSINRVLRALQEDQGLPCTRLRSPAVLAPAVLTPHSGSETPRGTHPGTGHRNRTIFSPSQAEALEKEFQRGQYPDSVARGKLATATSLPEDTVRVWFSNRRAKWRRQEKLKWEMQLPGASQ

Assay [7] has as its target HOXB6 (Homo sapiens, UniProt P17509 132-218, K202E).
Assay [8] has as its target HOXB9 (Homo sapiens, UniProt P17482 171-250).
Assay [9] deals with HOXC9 (Homo sapiens, UniProt P31274 178-260).
Assay [10] deals with HOXC9 (Homo sapiens, UniProt P31274 178-260, R193K).
The target of assay [11] is HOXA2 (Homo sapiens, UniProt O43364 129-215, R185K).
Assay [12] has as its target HOXC10 (Homo sapiens, UniProt Q9NYD6 254-340, K271E).
Assay [13] deals with VAX1 (Homo sapiens, UniProt Q5SQQ9 86-172).
Assay [14] concerns the target HOXB9 (Homo sapiens, UniProt P17482 171-250, R186Q).
For assay [15], the target named is HOXC9 (Homo sapiens, UniProt P31274 178-260, R222W).
For assay [16], the target named is T3, PAX4 (Homo sapiens, UniProt O43316 9-242, R227W).
T3 sequence: T2 sequence with R219W

Assay [17] concerns the target HOXA2 (Homo sapiens, UniProt O43364 129-215, Y150S).
Assay [18] deals with HOXA7 (Homo sapiens, UniProt P31268 116-202, W177C).
Assay [19] deals with HOXA2 (Homo sapiens, UniProt O43364 129-215).
The target of assay [20] is HOXB6 (Homo sapiens, UniProt P17509 132-218).

Positions count from the first letter of the chain named.

Chain of HOXC9 (Homo sapiens, UniProt P31274 178-260) (P31274 178-260): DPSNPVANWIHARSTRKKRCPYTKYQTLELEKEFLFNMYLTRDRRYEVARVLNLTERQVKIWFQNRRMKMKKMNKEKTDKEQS
Chain of HOXC9 (Homo sapiens, UniProt P31274 178-260, R193K) (P31274 178-260 R193K): as the sequence (P31274 178-260) above, with R16K counted along it
Chain of HOXA7 (Homo sapiens, UniProt P31268 116-202, W177C) (P31268 116-202 W177C): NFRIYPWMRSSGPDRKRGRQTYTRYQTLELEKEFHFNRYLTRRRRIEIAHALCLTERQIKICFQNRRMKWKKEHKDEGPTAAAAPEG
Chain of HOXB9 (Homo sapiens, UniProt P17482 171-250) (P17482 171-250): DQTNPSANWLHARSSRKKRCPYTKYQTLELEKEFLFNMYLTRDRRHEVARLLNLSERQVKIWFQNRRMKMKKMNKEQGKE
Chain of HOXC9 (Homo sapiens, UniProt P31274 178-260, K195R) (P31274 178-260 K195R): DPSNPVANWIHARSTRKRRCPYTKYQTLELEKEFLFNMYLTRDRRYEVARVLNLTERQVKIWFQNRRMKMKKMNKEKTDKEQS
Chain of VAX1 (Q5SQQ9 86-172): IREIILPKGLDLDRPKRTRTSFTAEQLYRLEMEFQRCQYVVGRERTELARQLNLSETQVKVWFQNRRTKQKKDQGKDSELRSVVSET
Chain of HOXA2 (Homo sapiens, UniProt O43364 129-215) (O43364 129-215): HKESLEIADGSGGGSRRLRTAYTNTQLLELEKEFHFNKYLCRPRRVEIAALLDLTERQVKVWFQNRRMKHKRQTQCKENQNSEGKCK
Chain of HOXB9 (Homo sapiens, UniProt P17482 171-250, R186Q) (P17482 171-250 R186Q): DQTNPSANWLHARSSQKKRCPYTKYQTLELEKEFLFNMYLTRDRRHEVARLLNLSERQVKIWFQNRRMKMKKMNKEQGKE
Chain of HOXA7 (Homo sapiens, UniProt P31268 116-202) (P31268 116-202): as the sequence (P31268 116-202 W177C) above, with C62W counted along it
Chain of HOXC10 (Homo sapiens, UniProt Q9NYD6 254-340, K271E) (Q9NYD6 254-340 K271E): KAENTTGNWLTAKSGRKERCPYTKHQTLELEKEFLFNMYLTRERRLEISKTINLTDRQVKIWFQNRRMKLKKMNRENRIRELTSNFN
Chain of HOXA2 (Homo sapiens, UniProt O43364 129-215, Y150S) (O43364 129-215 Y150S): as the sequence (O43364 129-215) above, with Y22S counted along it
Chain of HOXB6 (Homo sapiens, UniProt P17509 132-218) (P17509 132-218): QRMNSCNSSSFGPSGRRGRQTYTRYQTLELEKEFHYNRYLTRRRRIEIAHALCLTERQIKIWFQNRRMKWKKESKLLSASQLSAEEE
Chain of HOXB6 (Homo sapiens, UniProt P17509 132-218, K202E) (P17509 132-218 K202E): as the sequence (P17509 132-218) above, with K71E counted along it
Chain of HOXA2 (Homo sapiens, UniProt O43364 129-215, R185K) (O43364 129-215 R185K): as the sequence (O43364 129-215) above, with R57K counted along it
Chain of HOXC10 (Homo sapiens, UniProt Q9NYD6 254-340) (Q9NYD6 254-340): as the sequence (Q9NYD6 254-340 K271E) above, with E18K counted along it
Chain of HOXB9 (Homo sapiens, UniProt P17482 171-250, T197M) (P17482 171-250 T197M): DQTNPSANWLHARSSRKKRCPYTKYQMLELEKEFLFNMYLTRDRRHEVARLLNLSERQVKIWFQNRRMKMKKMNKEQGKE
Chain of HOXC9 (Homo sapiens, UniProt P31274 178-260, R222W) (P31274 178-260 R222W): as the sequence (P31274 178-260) above, with R45W counted along it

As to GGTAATTA, the binding signal in assay [1] was 10.6 upbm affinity estimate (log intensity, higher = more binding, comparable within an allelic series); in assay [2], 13.2 upbm affinity estimate (log intensity, higher = more binding, comparable within an allelic series); in assay [3], 13.2 upbm affinity estimate (log intensity, higher = more binding, comparable within an allelic series); in [4], 12.6 upbm affinity estimate (log intensity, higher = more binding, comparable within an allelic series); in [5] it was 12.5 upbm affinity estimate (log intensity, higher = more binding, comparable within an allelic series); in assay [6], 12.5 upbm affinity estimate (log intensity, higher = more binding, comparable within an allelic series). Further, the binding signal is 10.4 upbm affinity estimate (log intensity, higher = more binding, comparable within an allelic series) in assay [7]; 12.3 upbm affinity estimate (log intensity, higher = more binding, comparable within an allelic series) in [8]; 13.1 upbm affinity estimate (log intensity, higher = more binding, comparable within an allelic series) in assay [9]; 13.1 upbm affinity estimate (log intensity, higher = more binding, comparable within an allelic series) in [10]; 14.1 upbm affinity estimate (log intensity, higher = more binding, comparable within an allelic series) in assay [11]; 12.7 upbm affinity estimate (log intensity, higher = more binding, comparable within an allelic series) in [12]. In addition, the binding signal is 14.1 upbm affinity estimate (log intensity, higher = more binding, comparable within an allelic series) in [13]; 12.2 upbm affinity estimate (log intensity, higher = more binding, comparable within an allelic series) in assay [14]; 11 upbm affinity estimate (log intensity, higher = more binding, comparable within an allelic series) in [15]; 11.1 upbm affinity estimate (log intensity, higher = more binding, comparable within an allelic series) in assay [16]; 11 upbm affinity estimate (log intensity, higher = more binding, comparable within an allelic series) in [17]; 9.03 upbm affinity estimate (log intensity, higher = more binding, comparable within an allelic series) in assay [18]. The binding signal in assay [19] is 13.4 upbm affinity estimate (log intensity, higher = more binding, comparable within an allelic series); in assay [20], 12.9 upbm affinity estimate (log intensity, higher = more binding, comparable within an allelic series).
Regarding AATAATTA, the binding signal in assay [1] is 10.3 upbm affinity estimate (log intensity, higher = more binding, comparable within an allelic series); in assay [2] it was 12.7 upbm affinity estimate (log intensity, higher = more binding, comparable within an allelic series); in assay [3] it was 12.4 upbm affinity estimate (log intensity, higher = more binding, comparable within an allelic series); in assay [4], 11.9 upbm affinity estimate (log intensity, higher = more binding, comparable within an allelic series); in assay [5], 12.2 upbm affinity estimate (log intensity, higher = more binding, comparable within an allelic series); in assay [6], 12.3 upbm affinity estimate (log intensity, higher = more binding, comparable within an allelic series). Further, the binding signal is 10.2 upbm affinity estimate (log intensity, higher = more binding, comparable within an allelic series) in assay [7]; 11.9 upbm affinity estimate (log intensity, higher = more binding, comparable within an allelic series) in [8]; 12.7 upbm affinity estimate (log intensity, higher = more binding, comparable within an allelic series) in assay [9]; 12.6 upbm affinity estimate (log intensity, higher = more binding, comparable within an allelic series) in assay [10]; 13.6 upbm affinity estimate (log intensity, higher = more binding, comparable within an allelic series) in assay [11]; 11.9 upbm affinity estimate (log intensity, higher = more binding, comparable within an allelic series) in [12]. Besides, the binding signal is 13.3 upbm affinity estimate (log intensity, higher = more binding, comparable within an allelic series) in assay [13]; 11.6 upbm affinity estimate (log intensity, higher = more binding, comparable within an allelic series) in [14]; 11.1 upbm affinity estimate (log intensity, higher = more binding, comparable within an allelic series) in assay [15]; 11.2 upbm affinity estimate (log intensity, higher = more binding, comparable within an allelic series) in assay [16]; 10.9 upbm affinity estimate (log intensity, higher = more binding, comparable within an allelic series) in [17]; 9.07 upbm affinity estimate (log intensity, higher = more binding, comparable within an allelic series) in [18]. Moreover, the binding signal in assay [19] is 12.9 upbm affinity estimate (log intensity, higher = more binding, comparable within an allelic series); in assay [20] it was 12.3 upbm affinity estimate (log intensity, higher = more binding, comparable within an allelic series).
Consider ATTAATTA, for which the binding signal in [1] was 10.6 upbm affinity estimate (log intensity, higher = more binding, comparable within an allelic series); in [2], 13.3 upbm affinity estimate (log intensity, higher = more binding, comparable within an allelic series); in assay [3], 13.2 upbm affinity estimate (log intensity, higher = more binding, comparable within an allelic series); in assay [4] it was 12.6 upbm affinity estimate (log intensity, higher = more binding, comparable within an allelic series); in [5] it was 12.6 upbm affinity estimate (log intensity, higher = more binding, comparable within an allelic series); in [6] it was 12.8 upbm affinity estimate (log intensity, higher = more binding, comparable within an allelic series). Also, the binding signal in [7] was 10.4 upbm affinity estimate (log intensity, higher = more binding, comparable within an allelic series); in assay [8] it was 12.6 upbm affinity estimate (log intensity, higher = more binding, comparable within an allelic series); in assay [9], 13.2 upbm affinity estimate (log intensity, higher = more binding, comparable within an allelic series); in assay [10] it was 13.2 upbm affinity estimate (log intensity, higher = more binding, comparable within an allelic series); in assay [11], 14 upbm affinity estimate (log intensity, higher = more binding, comparable within an allelic series); in assay [12], 12.7 upbm affinity estimate (log intensity, higher = more binding, comparable within an allelic series). Besides, the binding signal is 13.8 upbm affinity estimate (log intensity, higher = more binding, comparable within an allelic series) in assay [13]; 12.3 upbm affinity estimate (log intensity, higher = more binding, comparable within an allelic series) in assay [14]; 11.5 upbm affinity estimate (log intensity, higher = more binding, comparable within an allelic series) in [15]; 11.4 upbm affinity estimate (log intensity, higher = more binding, comparable within an allelic series) in [16]; 11.1 upbm affinity estimate (log intensity, higher = more binding, comparable within an allelic series) in assay [17]; 9.01 upbm affinity estimate (log intensity, higher = more binding, comparable within an allelic series) in [18]. Besides, the binding signal in assay [19] was 13.3 upbm affinity estimate (log intensity, higher = more binding, comparable within an allelic series); in [20], 12.8 upbm affinity estimate (log intensity, higher = more binding, comparable within an allelic series).
In the case of GTAATTAC, the binding signal in assay [1] is 10.6 upbm affinity estimate (log intensity, higher = more binding, comparable within an allelic series); in assay [2], 13.1 upbm affinity estimate (log intensity, higher = more binding, comparable within an allelic series); in [3], 12.9 upbm affinity estimate (log intensity, higher = more binding, comparable within an allelic series); in assay [4], 12.5 upbm affinity estimate (log intensity, higher = more binding, comparable within an allelic series); in assay [5] it was 12.5 upbm affinity estimate (log intensity, higher = more binding, comparable within an allelic series); in assay [6] it was 12.5 upbm affinity estimate (log intensity, higher = more binding, comparable within an allelic series). Besides, the binding signal is 10.4 upbm affinity estimate (log intensity, higher = more binding, comparable within an allelic series) in assay [7]; 12.3 upbm affinity estimate (log intensity, higher = more binding, comparable within an allelic series) in [8]; 13.1 upbm affinity estimate (log intensity, higher = more binding, comparable within an allelic series) in assay [9]; 13.2 upbm affinity estimate (log intensity, higher = more binding, comparable within an allelic series) in assay [10]; 14.3 upbm affinity estimate (log intensity, higher = more binding, comparable within an allelic series) in assay [11]; 12.6 upbm affinity estimate (log intensity, higher = more binding, comparable within an allelic series) in assay [12]. Besides, the binding signal in [13] is 13.9 upbm affinity estimate (log intensity, higher = more binding, comparable within an allelic series); in assay [14], 12.1 upbm affinity estimate (log intensity, higher = more binding, comparable within an allelic series); in assay [15], 11 upbm affinity estimate (log intensity, higher = more binding, comparable within an allelic series); in [16] it was 11 upbm affinity estimate (log intensity, higher = more binding, comparable within an allelic series); in assay [17], 11.2 upbm affinity estimate (log intensity, higher = more binding, comparable within an allelic series); in assay [18] it was 9.01 upbm affinity estimate (log intensity, higher = more binding, comparable within an allelic series). Further, the binding signal was 13.4 upbm affinity estimate (log intensity, higher = more binding, comparable within an allelic series) in assay [19] and 12.8 upbm affinity estimate (log intensity, higher = more binding, comparable within an allelic series) in assay [20].
